“And” between values parts separate entries of the source, which are not always exact repeats. Equal values may be shown once. Screen size: about 5,500 compounds; about 2,000 (36%) were called active. Roughly 18% stayed inconclusive and do not appear here. No stated cut-off is given here; in the data, active means normalized growth mostly below about 0.91 (no sharp cut-off); inconclusive means no clear call, values can overlap the other calls; inactive means mostly above about 0.92. This is one part of the list.
Test: chemical genetic growth profiling, strain panel (AID 1159580);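 further: tested at 20 µM; growth read once vehicle control cultures reached saturation at 30 °C; 1 = growth at the plate median or of vehicle wells; lower values mean less growth of the strain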
Settings: S. cerevisiae deletion strains, growth OD

Measured: normalized growth

CN(C)CCC(c1ccccc1)c1ccccn1 (centres undefined)
inactive: locus YAL013W, strain DEP1, hits give low values 0.99 | locus YAL021C, strain ccr4, hits give low values 1.02 | locus YAL026C, strain drs2, hits give low values 1.02 | locus YAL030W, strain snc1, hits give low values 1 | locus YAL040C, strain CLN3, hits give low values 1.01 | locus YBL061C, strain skt5, hits give low values 1.01 | locus YBR009C, strain hhf1, hits give low values 1.01 | locus YBR021W, strain FUR4, hits give low values 1.01 | locus YBR023C, strain chs3, hits give low values 1.01 | locus YBR171W, strain sec66, hits give low values 1.03 | locus YBR229C, strain ROT2, hits give low values 1 | locus YBR231C, strain swc5, hits give low values 1.01 | locus YBR279W, strain paf1, hits give low values 1.01 | locus YCL011C, strain gbp2, hits give low values 1.01 | locus YCL016C, strain dcc1, hits give low values 1.02 | locus YCL029C, strain bik1, hits give low values 1 | locus YCL061C, strain MRC1 (second series), hits give low values 1.01 | locus YCL061C, strain MRC1, hits give low values 1.01 | locus YCL069W, strain vba3, hits give low values 1.01 | locus YCR088W, strain abp1, hits give low values 1 | locus YDL005C, strain med2, hits give low values 1.02 | locus YDL035C, strain GPR1, hits give low values 1.01 | locus YDL040C, strain nat1, hits give low values 1.01 | locus YDL074C, strain BRE1, hits give low values 0.991 | locus YDL101C, strain DUN1, hits give low values 1.01 | locus YDL134C, strain PPH21, hits give low values 1.01 | locus YDL185W, strain tfp1, hits give low values 1 | locus YDL192W, strain arf1, hits give low values 1.01 | locus YDR001C, strain nth1, hits give low values 1.01 | locus YDR069C, strain doa4, hits give low values 0.994 | locus YDR101C, strain arx1, hits give low values 1 | locus YDR137W, strain rgp1, hits give low values 1.03 | locus YDR150W, strain NUM1, hits give low values 1.01 | locus YDR159W, strain sac3, hits give low values 1.02 | locus YDR162C, strain NBP2, hits give low values 1.01 | locus YDR195W, strain ref2 0.981 | locus YDR297W, strain sur2, hits give low values 1 | locus YDR318W, strain mcm21, hits give low values 1.01 | locus YDR334W, strain swr1, hits give low values 1.01 | locus YDR335W, strain msn5, hits give low values 1.01 | locus YDR363W, strain ESC2, hits give low values 1.05 | locus YDR388W, hits give low values 1 | locus YDR392W, strain spt3, hits give low values 0.973 | locus YDR502C, strain sam2, hits give low values 0.994 | locus YEL003W, strain gim4, hits give low values 0.993 | locus YEL037C, strain rad23, hits give low values 1.02 | locus YEL061C, strain CIN8 (second series), hits give low values 1.01 | locus YEL061C, strain CIN8, hits give low values 1 | locus YER002W, strain NOP16, hits give low values 1.01 | locus YER015W, strain faa2, hits give low values 1.01 | locus YER016W, strain bim1, hits give low values 1.01 | locus YER110C, hits give low values 1 | locus YER111C, strain swi4, hits give low values 1.03 | locus YER155C, strain BEM2 (second series), hits give low values 1.02 | locus YER155C, strain BEM2, hits give low values 1 | locus YER167W, strain BCK2, hits give low values 1.01 | locus YFR010W, strain ubp6, hits give low values 1.01 | locus YGL078C, strain dbp3, hits give low values 0.991 | locus YGL086W, strain mad1, hits give low values 0.997 | locus YGL167C, strain pmr1, hits give low values 1.02 | locus YGL173C, strain kem1, hits give low values 1.01 | locus YGL227W, strain vid30, hits give low values 1.02 | locus YGL240W, strain doc1, hits give low values 0.999 | locus YGL248W, strain PDE1, hits give low values 1 | locus YGL253W, strain hxk2, hits give low values 1.02 | locus YGR135W, strain pre9, hits give low values 1.01 | locus YGR229C, strain SMI1, hits give low values 0.992 | locus YGR252W, strain gcn5, hits give low values 0.948 | locus YHR013C, strain ard1, hits give low values 1.03 | locus YHR027C, strain rpn1, hits give low values 1.03 | locus YHR030C, strain SLT2, hits give low values 1.01 and 0.972 | locus YHR079C, strain IRE1 (second series), hits give low values 1.01 | locus YHR079C, strain IRE1, hits give low values 0.975 | locus YHR094C, strain hxt1, hits give low values 1 | locus YHR129C, strain ARP1, hits give low values 0.998 | locus YHR142W, strain chs7, hits give low values 1.01 | locus YHR200W, strain rpn10, hits give low values 0.998 | locus YIL066C, strain RNR3, hits give low values 1.01 | locus YIL073C, strain SPO22, hits give low values 1.04 | locus YIL125W, strain kgd1, hits give low values 1.01 | locus YIR030C, strain dcg1, hits give low values 1.01 | locus YJL092W, strain hpr5, hits give low values 1.01 | locus YJL095W, strain BCK1 (second series), hits give low values 1.01 | locus YJL095W, strain BCK1, hits give low values 0.99 and 0.976 | locus YJL115W, strain asf1, hits give low values 1.01 | locus YJL129C, strain trk1, hits give low values 1.01 | locus YJL134W, strain LCB3, hits give low values 1.01 | locus YJL154C, strain vps35, hits give low values 1.01 | locus YJL164C, strain tpk1, hits give low values 1.01 | locus YJL166W, strain qcr8, hits give low values 1 | locus YJL168C, strain set2, hits give low values 1.01 | locus YJL187C, strain SWE1 (second series), hits give low values 1.01 | locus YJL187C, strain SWE1, hits give low values 1 | locus YJR043C, strain POL32, hits give low values 0.997
